“And” between values parts separate entries of the source, which are not always exact repeats. Equal values may be shown once. The panel holds about 83,000 compounds, 20% with a hit somewhere; the sample as a whole holds those more often.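 The endpoint reported here, percent growth, reads 100 for growth as untreated, 0 for no net growth and -100 for all cells dead.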 Values without a mark were called inactive. The source made the active and inactive calls. Rule for the calls: active = growth percent below 10; inactive = the rest.
test system: MDA-MB-468 breast; assay: NCI-60 one-dose screen, 48 h (100 = growth as untreated, 0 = no growth, -100 = all killed); conditions: 10 µM unless noted

| Structure (SMILES) | growth |
| --- | --- |
| COc1ccc(-c2c(-c3ccc(OC)c(O)c3)cnc3ncnn23)cc1 | 109% |
| COc1cccc2cc(-c3cc4ccccc4[nH]3)/c(=N\NC(=O)c3ccc(Cl)cc3)oc12 | -2.01% (active) |
| NS(=O)(=O)c1ccc(Nc2nc(N/N=C/c3ccc([N+](=O)[O-])cc3)nc(Nc3ccccc3)n2)cc1 | 1.11% (active) |
| CC(SC(C)C(=O)N/N=C/c1cccc(Cl)c1)C(=O)N/N=C\c1cccc(Cl)c1 (centres undefined) | 97.4% |
| Nc1ccc(-c2nn3c(CCC(=O)c4nc5ncccc5[nH]4)nnc3s2)c(O)c1 | 74.6% |
| Cc1ccc2c(c1)=C/C(=C\c1cc(-c3ccccc3)oc1O)C(=O)N=2 | 109% |
| Cn1ncc(Cl)c1-c1cc(C(=O)N[C@H](CN)Cc2cccc(F)c2)sc1Cl | -62.5% (active) |
| COc1ccc(CNCCN2C(=O)c3ccc4c5c(ccc(c35)C2=O)C(=O)N(CCNCc2ccc(OC)c(OC)c2OC)C4=O)c(OC)c1OC | -87.2% (active) |
| CCOC(=O)c1sc2nc(-c3cccc(O)c3)nc(N3CCOCC3)c2c1C | 47.5% |
| CC(=O)Nc1ccc(O)cc1 | 105% and 111% |
| COc1ccc(-c2cnoc2-c2ccc(OC)cc2O)cc1 | 1% (active) |
| CCOC(=O)Oc1c(OC)cc(C(=O)c2ccc(OC)c(OC(=O)CCl)c2OC)cc1OC | 0.206% (active) |
| O=C(Nc1ccc(Cl)c(Cl)c1)O/N=C\c1c(Cl)ccc([N+](=O)[O-])c1Cl | -65% (active) |
| COc1ccccc1OC(=O)Oc1ccccc1OC | 106% and 119% |

From PubChem BioAssay (NCI)
